Sampled rows, rich in hits. Any-hit rate of the full collection: about 1.7%.
LYPLA1 counter: LYPLA1 inhibitors, primary screen, counter-screen for PME1 inhibitor project, biochemical, fluorescence polarization, FP-Rh probe ABPP; hit rate 0.16% among 320,000; inhibition, % at 5.9 µM; recombinant LYPLA1;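 active = inhibition above the mean of all tested compounds plus 3 SD, set per campaign, cut at about 14% in these data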;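 note: inhibitors block serine hydrolase probe labeling of LYPLA1 so polarization falls; 0% = enzyme with DMSO and 100% = wells lacking LYPLA1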
PAD4 inh: human PAD4 inhibitors, primary screen, biochemical, fluorescence polarization, 1536-well format; recombinant PAD4, RCA probe fluorescence polarization; inhibition, % at 6.36 µM; hit rate 0.41% among 330,000;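 active = percent inhibition above a cutoff equal to the mean of all tested compounds plus 3 SD, cut at about 15% in these data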;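 note: 0% = PAD4 with RCA probe and DMSO and 100% = probe without PAD4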
GSTO1 inh: inhibitors of recombinant GSTO1, primary screen, counter-screen for RBBP9 inhibitor project, biochemical, fluorescence polarization. inhibition, % at 5.96 µM. activity-based probe fluorescence polarization. AID 1974, 2009. hit rate 1.1% among 300,000;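 active = inhibition above the campaign mean inhibition plus 3 SD, cut at about 35% in these data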;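 note: 0% = GSTO1-1 with DMSO and 100% = wells lacking GSTO1-1 enzyme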
Target sequence (P78417 whole entry, looked up): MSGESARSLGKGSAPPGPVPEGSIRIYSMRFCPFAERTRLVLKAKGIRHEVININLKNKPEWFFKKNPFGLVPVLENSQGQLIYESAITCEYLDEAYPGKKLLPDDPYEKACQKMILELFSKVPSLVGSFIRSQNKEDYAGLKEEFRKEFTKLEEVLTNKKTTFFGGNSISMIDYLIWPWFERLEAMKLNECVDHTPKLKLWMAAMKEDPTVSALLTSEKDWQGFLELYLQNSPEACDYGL
LYPLA2 inh: LYPLA2 inhibitors, primary screen, counter-screen for PME1 inhibitor project, biochemical, fluorescence polarization, FP-Rh probe ABPP. recombinant LYPLA2. inhibition, % at 5.9 µM. Acyl-protein thioesterase 2 (Homo sapiens), O95372. hit rate 0.38% among 320,000;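 active = inhibition above the screen-wide mean plus 3 SD, limit set per campaign, cut at about 26% in these data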;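 note: 0% = LYPLA2 with DMSO and 100% = wells lacking LYPLA2 enzyme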
PME-1 primary: PME-1 inhibitors via competitive probe labeling, primary screen, biochemical, fluorescence polarization, FP-Rh probe, HTS. recombinant PME-1. inhibition, % at 5.9 µM. hit rate 0.53% among 320,000;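 active = inhibition above the campaign mean of all compounds plus 3 SD, cut at about 26% in these data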;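 note: competitive labeling of PME-1 active site by serine hydrolase directed probe; 0% = PME-1 with DMSO and 100% = wells lacking PME-1 enzyme; inhibitors block probe labeling so polarization falls and inhibition rises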
Target sequence (Q9Y570 whole entry, looked up): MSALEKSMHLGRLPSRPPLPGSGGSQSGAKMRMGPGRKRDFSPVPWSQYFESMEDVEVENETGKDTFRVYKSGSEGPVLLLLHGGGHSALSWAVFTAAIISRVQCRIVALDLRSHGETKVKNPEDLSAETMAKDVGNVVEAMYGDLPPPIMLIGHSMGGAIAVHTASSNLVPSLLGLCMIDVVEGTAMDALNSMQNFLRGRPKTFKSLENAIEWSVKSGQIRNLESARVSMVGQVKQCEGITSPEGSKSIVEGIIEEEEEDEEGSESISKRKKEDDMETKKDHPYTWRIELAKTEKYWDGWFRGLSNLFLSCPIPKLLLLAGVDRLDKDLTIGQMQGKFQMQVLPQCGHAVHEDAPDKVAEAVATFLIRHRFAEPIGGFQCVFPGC
Fam108B counter: mouse Fam108B serine hydrolase inhibitors, primary screen, counter-screen for RBBP9 inhibitor project, biochemical, fluorescence polarization. inhibition, % at 9.51 µM. recombinant Fam108B, FP-Rh probe fluorescence polarization. hit rate 0.33% among 300,000;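 active = inhibition above the screen mean inhibition plus 3 SD, computed separately per campaign, cut at about 18% in these data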;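 note: inhibitors lower polarization as less probe binds the enzyme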
LYPLA2 conf: LYPLA2 inhibitors, retest, confirmation, counter-screen for PME1 inhibitor project, biochemical, fluorescence polarization, FP-Rh probe ABPP; shares compounds with LYPLA2 inh; recombinant LYPLA2; inhibition, % at 5.9 µM; hit rate 72% among 1,100;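 active = mean inhibition across replicates above the hit cutoff set in the primary screen, cut at about 26% in these data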;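 note: blocked labeling of the enzyme by serine hydrolase FP-Rh probe lowers polarization; 0% = enzyme with DMSO and 100% = wells lacking LYPLA2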
LYPLA2 gel ABPP: LYPLA2 inhibitors in proteome, late-stage follow-up, gel-based competitive ABPP, fluorescence, assay provider. hit rate 30% among 150. rhLYPLA2 in mouse brain proteome, gel ABPP FP-Rh. inhibition, % at 20 µM. AID 652029, 2013. shares compounds with LYPLA2 inh;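 active = inhibition of LYPLA2 enzyme probe labeling above about 50%, limit read from the data; inactive = inhibition below that limit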;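 note: loss of FP-Rh probe labeling of the LYPLA2 gel band measured as band density; 0% = DMSO only control band and 100% = blank gel background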
The depositor's hits bear a star; · = no result shown.

SMILES	LYPLA1 counter	PAD4 inh	GSTO1 inh	LYPLA2 inh	PME-1 primary	Fam108B counter	LYPLA2 conf	others
CC(=O)Nc1cc(C(=O)N2CCCC2)ccc1S(=O)(=O)c1ccc(Cl)cc1	-2.8	0.3	-0.1	-0.6	-0.5	-0.1	·
COc1cccc(NC(=O)CN2C(=O)CSc3ccc(S(=O)(=O)N4CCCCC4)cc32)c1	-1.6	0.2	6.0	40.0*	4.6	-1.1	37.7*
COC(=O)[C@H](Cc1ccccc1)NC(=O)NCc1ccccc1OC	4.0	2.7	0.3	6.5	4.7	1.0	·
Cc1cc(C)c(C#N)c(SCc2ccccc2[N+](=O)[O-])n1	-1.0	0.0	-5.0	18.9	8.6	0.0	·
CCOC(=O)C1(CCOc2ccccc2)CCN(Cc2ccc3nonc3c2)CC1	4.0	2.2	4.2	30.9*	-1.8	-1.0	28.4*
CC(=O)Nc1cccc(-n2nnc(SCC(=O)N(C)c3ccccc3)n2)c1	-1.5	4.9	7.6	33.7*	2.1	-0.9	39.7*
O=C(c1ccc([N+](=O)[O-])cc1)N1CCOC12CCN(c1ncc(C(F)(F)F)cc1Cl)CC2	0.6	0.6	5.3	38.1*	1.7	-4.6	56.7*	LYPLA2 gel ABPP=8.0
COc1ccc(C(=O)ON=C2CCN(c3ccc([N+](=O)[O-])cc3)CC2)cc1	7.8	-2.8	-8.5	35.1*	6.4	-0.9	38.7*
O=C(CN1CCCC1)Nc1c(C(=O)C2CC2)oc2ccccc12	-0.6	3.2	-2.0	7.7	-7.6	4.7	·
Cc1cc(C)nc(N/N=C/c2ccccc2OCC(=O)O)n1	4.3	-1.9	0.9	11.3	-2.7	0.9	·
CCC1(C)NC(C(=O)O)Cc2c1[nH]c1ccccc21 (centres undefined)	2.8	-2.5	-1.0	2.6	6.3	-0.8	·
Cc1c(N)cc[n+](CC(=O)c2ccccc2)c1C	3.6	1.6	1.4	2.9	-3.0	-1.8	·
CCC(=O)Oc1cccc(C(=O)Nc2cccc(NC(=O)c3ccco3)c2)c1	-4.4	-0.8	0.2	-5.1	-10.0	0.9	·
Cc1[nH]c2ccccc2c1/C=N/n1cnnc1	-1.4	-3.9	-5.7	-0.6	3.9	1.7	·
CCCCCC(O)(c1ccc(OCC)cc1)C(CN1CCOCC1)c1ccccc1 (centres undefined)	-1.0	-2.9	7.9	-3.1	0.6	-3.5	·
Cc1ccc(NC(=O)CCC(=O)OCC(=O)c2ccc(Oc3ccc([N+](=O)[O-])cc3)cc2)c(C)c1	-0.4	2.3	-2.5	29.0*	3.6	0.4	25.9*
Cc1ccc(N=C2NC(=O)CC(C(=O)Nc3ccc4c(c3)OCO4)S2)cc1 (centres undefined)	3.3	-0.1	2.0	28.0*	-5.9	-0.7	13.2
c1ccc(OCCN2CCN(Cc3nc(-c4ccc5c(c4)OCO5)no3)CC2)cc1	-2.2	-0.2	-0.2	25.9*	6.0	-0.2	25.5
Nc1ccc(Sc2ccccc2Cl)nc1	2.5	4.2	-5.9	2.5	-3.2	-1.0	·
COc1ccc(C2NC(=O)c3ccccc3N2)cc1OC (centres undefined)	2.3	1.7	-1.2	3.4	1.5	0.7	·
CCn1c(SCC(=O)OC)nc2cc(S(=O)(=O)N3CCOCC3)ccc21	-0.2	1.6	12.4	2.4	2.0	1.7	·
COc1cccc(S(=O)(=O)NCc2ccc(C(=O)N3CCN(c4ccccc4OC)CC3)cc2)c1	0.1	-5.5	1.4	57.5*	-4.1	-2.0	69.9*	LYPLA2 gel ABPP=34.0
CC1(C)CC(=O)C=C(OC(=O)c2ccc(Cl)cc2)C1	-0.8	0.3	1.6	-0.7	-3.2	0.6	·
COc1ccc(CNC(=O)c2ccc(N3CCC4(CC3)CC(c3ccc(Cl)cc3)=NO4)c(N)c2)cc1	1.4	0.8	-3.0	40.1*	1.9	-1.6	40.8*
CC(=O)c1cc(C#N)c(SCc2ccccc2C#N)nc1C	2.8	-3.7	-7.7	45.7*	5.0	-3.7	46.3*
SMILES	LYPLA1 counter	PAD4 inh	GSTO1 inh	LYPLA2 inh	PME-1 primary	Fam108B counter	LYPLA2 conf	others
COc1ccc(OC)c(-c2cc(C(=O)Nc3c(C)nn(Cc4ccccc4)c3C)no2)c1	12.3	-0.1	0.9	60.7*	-4.6	-0.2	66.1*	LYPLA2 gel ABPP=64.0*
CC(=O)c1cccc(OCC(=O)N2CCN(c3ccc(C(F)(F)F)cn3)CC2)c1	5.4	-0.6	0.6	58.2*	1.6	0.0	56.8*	LYPLA2 gel ABPP=45.0
CC(C)(C)c1ccc(C(=O)N2CCC(C(=O)NCc3ccncc3)CC2)cc1	-0.6	0.0	3.8	33.6*	5.9	1.9	40.7*
CC(C)C(C(=O)NCc1ccco1)N(Cc1ccco1)C(=O)CNS(=O)(=O)c1ccccc1 (centres undefined)	-1.3	0.2	5.8	-5.3	-2.8	1.0	·
O=[N+]([O-])c1ccc(Cl)cc1Sc1nc2ccccc2o1	1.1	3.8	5.2	-3.7	8.3	0.8	·
CO/N=C/c1ccc(N2CCN(C(=O)c3ccc(C)cc3)CC2)c([N+](=O)[O-])c1	2.9	6.4	-6.8	36.6*	4.6	2.0	38.7*
S=C(NC1CCCCC1)NC1CC2CCC(C1)N2Cc1ccccc1 (centres undefined)	2.8	-5.6	3.5	-0.2	-0.7	2.4	·
O=C(O/N=C/c1ccc2c(c1)OCO2)c1ccccc1Cl	3.3	-3.4	-1.7	26.2*	2.9	5.5	14.3
O=C(c1ccc(N2CCN(C(=O)c3ccccc3)CC2)cc1)c1cccc(F)c1	-3.0	0.9	-4.3	26.6*	-0.7	-0.3	30.1*
CC(C)(C)c1ccc(C(=O)N2CCC(NC(=O)c3ccccc3)CC2)cc1	-2.0	1.2	22.4	38.6*	-3.3	0.8	37.2*
CC1=NN(c2ccccc2)C(=O)/C1=C/c1ccc[nH]1	-0.9	0.7	2.2	-0.3	5.0	3.7	·
Cc1ncc([N+](=O)[O-])n1CC(=O)Nc1ccc(F)c(Cl)c1	5.5	-3.8	-4.8	34.3*	-8.8	1.5	61.4*	LYPLA2 gel ABPP=49.0
CCN(CC)NC(=O)Nc1ccccc1	-3.7	-1.2	1.6	-0.6	5.3	2.1	·
